{"source": "paper PMC8384837", "about": "“Expanding the binding specificity for RNA recognition by a PUF domain”", "assay_in_all_cases": "yeast three-hybrid, YBZ-1, SC-Leu-His + 0.5 mM 3-AT, 4 days", "settings_in_all_cases": "tags: N-Gal4 AD-HA kept; label: inside an RPR1-promoter hybrid RNA with tandem MS2 sites; ssRNA", "key": {"PUM1 PUF domain R7-KYF": {"molecular_target": "PUM1 PUF domain R7-KYF (Homo sapiens, UniProt Q14671 828-1176, S1079K;N1080Y;E1083F)", "in_short": "(§1)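 Repeat regions from input (SC-Leu) and selection (SC-Leu-His + 0.5 mM 3-AT) plates were PCR-amplified and Illumina-sequenced after four days of growth. The cells were strain YBZ-1 with a LexA–MS2 coat fusion and a HIS3 reporter, co-expressing Pumilio-1 PUF domain libraries and matching RNA elements from a centromeric plasmid. The interaction score is the log change in variant frequency from input to selection, taken in log2 with a pseudocount of 1 for absent variants.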"}, "PUM1 PUF domain R4-PRQ": {"molecular_target": "PUM1 PUF domain R4-PRQ (Homo sapiens, UniProt Q14671 828-1176, N971P;H972R)", "in_short": "as §1"}, "PUM1 PUF domain R3-YRA": {"molecular_target": "PUM1 PUF domain R3-YRA (Homo sapiens, UniProt Q14671 828-1176, C935Y;Q939A)", "in_short": "as §1"}, "PUM1 PUF domain R3-FCA": {"molecular_target": "PUM1 PUF domain R3-FCA (Homo sapiens, UniProt Q14671 828-1176, C935F;R936C;Q939A)", "in_short": "as §1"}, "PUM1 PUF domain R1-KMV": {"molecular_target": "PUM1 PUF domain R1-KMV (Homo sapiens, UniProt Q14671 828-1176, S863K;R864M;Q867V)", "in_short": "as §1"}, "PUM1 PUF domain R1-RKR": {"molecular_target": "PUM1 PUF domain R1-RKR (Homo sapiens, UniProt Q14671 828-1176, S863R;R864K;Q867R)", "in_short": "as §1"}, "PUM1 PUF domain R6-NRK": {"molecular_target": "T1, PUM1 PUF domain R6-NRK (Homo sapiens, UniProt Q14671 828-1176, Y1044R;Q1047K)", "T1 sequence": "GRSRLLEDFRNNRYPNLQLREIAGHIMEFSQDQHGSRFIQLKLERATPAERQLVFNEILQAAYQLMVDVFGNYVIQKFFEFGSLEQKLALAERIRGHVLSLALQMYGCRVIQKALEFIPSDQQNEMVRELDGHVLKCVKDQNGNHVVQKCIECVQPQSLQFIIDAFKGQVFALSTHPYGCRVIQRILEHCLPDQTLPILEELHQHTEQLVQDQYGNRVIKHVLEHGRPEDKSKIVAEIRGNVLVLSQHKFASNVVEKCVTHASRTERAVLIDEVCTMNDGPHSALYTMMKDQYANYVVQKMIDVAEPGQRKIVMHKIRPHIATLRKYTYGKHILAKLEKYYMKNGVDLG", "in_short": "as §1"}, "PUM1 PUF domain R6-SFV": {"molecular_target": "T2, PUM1 PUF domain R6-SFV (Homo sapiens, UniProt Q14671 828-1176, N1043S;Y1044F;Q1047V)", "T2 sequence": "T1 sequence with N216S, R217F, K220V", "in_short": "as §1"}, "PUM1 PUF domain R8-KRT": {"molecular_target": "PUM1 PUF domain R8-KRT (Homo sapiens, UniProt Q14671 828-1176, N1122K;Y1123R;Q1126T)", "in_short": "as §1"}, "PUM1 PUF domain R4-AGY": {"molecular_target": "PUM1 PUF domain R4-AGY (Homo sapiens, UniProt Q14671 828-1176, N971A;H972G;Q975Y)", "in_short": "as §1"}, "PUM1 PUF domain R8-KWN": {"molecular_target": "PUM1 PUF domain R8-KWN (Homo sapiens, UniProt Q14671 828-1176, N1122K;Y1123W;Q1126N)", "in_short": "as §1"}, "PUM1 PUF domain R3-DYG": {"molecular_target": "PUM1 PUF domain R3-DYG (Homo sapiens, UniProt Q14671 828-1176, C935D;R936Y;Q939G)", "in_short": "as §1"}, "PUM1 PUF domain R5-RYC": {"molecular_target": "PUM1 PUF domain R5-RYC (Homo sapiens, UniProt Q14671 828-1176, C1007R;R1008Y;Q1011C)", "in_short": "as §1"}, "PUM1 PUF domain R6-GWQ": {"molecular_target": "T3, PUM1 PUF domain R6-GWQ (Homo sapiens, UniProt Q14671 828-1176, N1043G;Y1044W)", "T3 sequence": "T1 sequence with N216G, R217W, K220Q", "in_short": "as §1"}, "PUM1 PUF domain R5-KPI": {"molecular_target": "PUM1 PUF domain R5-KPI (Homo sapiens, UniProt Q14671 828-1176, C1007K;R1008P;Q1011I)", "in_short": "as §1"}}, "note": "Positions count from the first letter of the chain named.", "data": [{"sequence": "GGCUAGAACUAGUGGAUCCCCCGGCGCCCGGCGGCUCGAGCCCGGGUAAGUAUAAAUAGUCUGCAUGCCGCCGGGCGCCAUGCCUGCAGGUCGACUCUAGAAAACAUG", "values": [{"measurement": "binding signal", "setting": "PUM1 PUF domain R7-KYF", "result": "3.75 log2 enrichment (interaction score)"}]}, {"sequence": "GGCUAGAACUAGUGGAUCCCCCGGCGCCCGGCGGCUCGAGCCCGGGUAAGUGUACAUAGUCUGCAUGCCGCCGGGCGCCAUGCCUGCAGGUCGACUCUAGAAAACAUG", "values": [{"measurement": "binding signal", "setting": "PUM1 PUF domain R4-PRQ", "result": "3.53 log2 enrichment (interaction score)"}]}, {"sequence": "GGCUAGAACUAGUGGAUCCCCCGGCGCCCGGCGGCUCGAGCCCGGGUAAGUGUAAGUAGUCUGCAUGCCGCCGGGCGCCAUGCCUGCAGGUCGACUCUAGAAAACAUG", "values": [{"measurement": "binding signal", "setting": "PUM1 PUF domain R3-YRA", "result": "5.09 log2 enrichment (interaction score)"}, {"measurement": "binding signal", "setting": "PUM1 PUF domain R3-FCA", "result": "5.61 log2 enrichment (interaction score)"}]}, {"sequence": "GGCUAGAACUAGUGGAUCCCCCGGCGCCCGGCGGCUCGAGCCCGGGUAAGUGUAAAUCGUCUGCAUGCCGCCGGGCGCCAUGCCUGCAGGUCGACUCUAGAAAACAUG", "values": [{"measurement": "binding signal", "setting": "PUM1 PUF domain R1-KMV", "result": "3.19 log2 enrichment (interaction score)"}, {"measurement": "binding signal", "setting": "PUM1 PUF domain R1-RKR", "result": "3.04 log2 enrichment (interaction score)"}]}, {"sequence": "GGCUAGAACUAGUGGAUCCCCCGGCGCCCGGCGGCUCGAGCCCGGGUAAGUGUAAAUAGUCUGCAUGCCGCCGGGCGCCAUGCCUGCAGGUCGACUCUAGAAAACAUG", "values": [{"measurement": "binding signal", "setting": "PUM1 PUF domain R6-NRK", "result": "3.68 log2 enrichment (interaction score)"}, {"measurement": "binding signal", "setting": "PUM1 PUF domain R6-SFV", "result": "3.58 log2 enrichment (interaction score)"}, {"measurement": "binding signal", "setting": "PUM1 PUF domain R8-KRT", "result": "1.36 log2 enrichment (interaction score)"}, {"measurement": "binding signal", "setting": "PUM1 PUF domain R4-AGY", "result": "3.24 log2 enrichment (interaction score)"}, {"measurement": "binding signal", "setting": "PUM1 PUF domain R3-YRA", "result": "0.87 log2 enrichment (interaction score)"}, {"measurement": "binding signal", "setting": "PUM1 PUF domain R8-KWN", "result": "2.44 log2 enrichment (interaction score)"}, {"measurement": "binding signal", "setting": "PUM1 PUF domain R3-DYG", "result": "3.9 log2 enrichment (interaction score)"}, {"measurement": "binding signal", "setting": "PUM1 PUF domain R5-RYC", "result": "3.48 log2 enrichment (interaction score)"}, {"measurement": "binding signal", "setting": "PUM1 PUF domain R6-GWQ", "result": "5.78 log2 enrichment (interaction score)"}]}, {"sequence": "GGCUAGAACUAGUGGAUCCCCCGGCGCCCGGCGGCUCGAGCCCGGGUAAGGGUAAAUAGUCUGCAUGCCGCCGGGCGCCAUGCCUGCAGGUCGACUCUAGAAAACAUG", "values": [{"measurement": "binding signal", "setting": "PUM1 PUF domain R8-KWN", "result": "2.68 log2 enrichment (interaction score)"}]}, {"sequence": "GGCUAGAACUAGUGGAUCCCCCGGCGCCCGGCGGCUCGAGCCCGGGUAAGUGUCAAUAGUCUGCAUGCCGCCGGGCGCCAUGCCUGCAGGUCGACUCUAGAAAACAUG", "values": [{"measurement": "binding signal", "setting": "PUM1 PUF domain R5-KPI", "result": "5.02 log2 enrichment (interaction score)"}, {"measurement": "binding signal", "setting": "PUM1 PUF domain R5-RYC", "result": "4.73 log2 enrichment (interaction score)"}]}]}
